Reference: PubChem BioAssay (NCI)
Where “and” joins values, the source holds several entries; their conditions need not be identical. Equal values may be shown once. The panel holds about 79,000 compounds, 15% with a hit somewhere; the sample as a whole holds those more often. Calls of active or inactive are those of the source. No stated cut-off is given here; in the data, active means growth inhibition above about 70%; inactive means the rest.

Key:
[1] = NCI Yeast Anticancer Drug Screen. Data for the rad50 strain (AID 155);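 further: 0% = growth of vehicle-only cultures of the same strain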; details: S. cerevisiae rad50 strain growth inhibition, hits give high values
Procedure, shortened: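 Yeast carrying a defined DNA repair defect were exposed to test compounds, and growth was compared with vehicle-treated controls to give percent inhibition.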

[2] = NCI Yeast Anticancer Drug Screen. Data for the mec2-1 strain (AID 157); details: S. cerevisiae mec2-1 strain, hits give high values
Procedure, shortened: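 Mutant yeast (mec2-1) grown with compound; growth inhibition relative to vehicle control reported.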

[3] = NCI Yeast Anticancer Drug Screen. Data for the sgs1 mgt1 strain (AID 161);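 further: 0% = growth of cultures given vehicle only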; details: S. cerevisiae sgs1 mgt1 strain, hits give high values
Procedure, shortened: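 Percent growth inhibition was derived by comparing compound-exposed mutant yeast with vehicle-exposed cultures. The strain carries alterations in DNA damage repair.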

[4] = NCI Yeast Anticancer Drug Screen. Data for the cln2 rad14 strain (AID 165);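 further: 0% = growth equal to vehicle treated cultures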; details: S. cerevisiae cln2 rad14 strain, hits give high values
Procedure, shortened: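 Readout is yeast growth inhibition versus vehicle-treated controls, using a strain with cln2 and rad14 alterations exposed to compound.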

[5] = NCI Yeast Anticancer Drug Screen. Data for the bub3 strain (AID 167); details: S. cerevisiae bub3 mutant strain, hits give high values
Procedure, shortened: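 Compounds were applied to a genetically altered yeast strain carrying a cell-cycle control defect. Growth inhibition was scored against vehicle-treated controls.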

[6] = NCI Yeast Anticancer Drug Screen. Data for the mlh1 rad18 strain (AID 175); details: S. cerevisiae mlh1 rad18 strain growth inhibition, hits give high values
Procedure, shortened: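 Genetically defined yeast (DNA repair-deficient) exposed to compounds; growth inhibition determined relative to vehicle.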

[7] = at 5.0 µM (retest, dose inferred, filed as 0.5)
[8] = at 50.0 µM (retest, dose inferred, filed as 5.0)

Measured: growth inhibition

O=c1oc2ccccc2c(O)c1C(c1ccco1)c1c(O)c2ccccc2oc1=O
active: [1]; at 50.0 µM 79% | [2]; at 50.0 µM 79.2%
inactive: [1]; [7] 11% | [1]; [8] 22% | [2]; [7] 13% | [2]; [8] 24% | [3]; [7] -6% | [3]; [8] 43% | [3]; at 50.0 µM 44.2% | [4]; [7] 16% | [4]; [8] 28% | [4]; at 50.0 µM 41.5% | [5]; [7] 9% | [5]; [8] 56% | [5]; at 50.0 µM 34.2% | [6]; [7] 9% | [6]; [8] 19% | [6]; at 50.0 µM 27.5%

CC(O)C(=O)O.CC(O)C(=O)O.[Ni] (stereo unspecified)
active: [4]; at 50.0 µM 74%
inactive: [1]; [7] -1% | [1]; [8] 7% | [1]; at 50.0 µM 4.2% | [2]; [7] 5% | [2]; [8] 3% | [2]; at 50.0 µM 19.1% | [3]; [7] -1% | [3]; [8] 4% | [3]; at 50.0 µM 0.95% | [4]; [7] -5% | [4]; [8] -2% | [5]; [7] 1% | [5]; [8] 0% | [5]; at 50.0 µM 18.1% | [6]; [7] -2% | [6]; [8] 12% | [6]; at 50.0 µM 19.4%

Nc1nc(N)c(-c2ccc(Cl)c(Cl)c2)c(CCc2ccc(CNC(=O)c3ccc(S(=O)(=O)F)cc3)cc2)n1
inactive: [1]; [7] -4% | [1]; at 50.0 µM 46.7% | [2]; [7] 3% | [2]; [8] 66% | [3]; [7] 6% | [3]; at 50.0 µM 44% | [4]; [7] -14% | [5]; [7] -17% | [5]; [8] 54% | [5]; at 50.0 µM 68.9% | [6]; [7] 22%
active: [1]; [8] 87% | [2]; at 50.0 µM 96.5% | [3]; [8] 98% | [4]; [8] 88% | [4]; at 50.0 µM 74.6% | [6]; [8] 96% | [6]; at 50.0 µM 76.2%

COC([CH2][Hg][n]1cnc2c1c(=O)n(C)c(=O)n2C)CN1C(=O)c2ccccc2S1(=O)=O (stereo unspecified)
inactive: [1]; [7] 9% | [2]; [7] 20% | [3]; [7] -2% | [4]; [7] -11% | [4]; [8] 69% | [5]; [7] -1% | [6]; [7] -1%
active: [1]; [8] 94% | [1]; at 50.0 µM 96.8% | [2]; [8] 84% | [2]; at 50.0 µM 95.3% | [3]; [8] 89% | [3]; at 50.0 µM 87.7% | [4]; at 50.0 µM 87.2% | [5]; [8] 89% | [5]; at 50.0 µM 95.1% | [6]; [8] 95% | [6]; at 50.0 µM 97%

CCC[CH2][Sn]([F])([CH2]CCC)[O][Sn]([F])([CH2]CCC)[CH2]CCC
active: [1]; [8] 98% | [1]; at 50.0 µM 97.5% | [2]; [8] 99% | [2]; at 50.0 µM 98.9% | [3]; [8] 98% | [3]; at 50.0 µM 98.2% | [4]; [8] 98% | [4]; at 50.0 µM 98.3% | [5]; [8] 96% | [5]; at 50.0 µM 98.5% | [6]; [8] 97% | [6]; at 50.0 µM 98.2%
inactive: [1]; [7] 51% | [2]; [7] 46% | [3]; [7] 50% | [4]; [7] 34% | [5]; [7] 54% | [6]; [7] 48%

NC(=O)CNCc1ccc([As]=O)cc1 (stereo unspecified)
active: [1]; at 50.0 µM 72.8% | [3]; at 50.0 µM 71.1% | [5]; at 50.0 µM 74.2%
inactive: [1]; [7] 2% | [1]; [8] 1% | [2]; [7] 3% | [2]; [8] -2% | [2]; at 50.0 µM 50.1% | [3]; [7] 0% | [3]; [8] -2% | [4]; [7] 1% | [4]; [8] 3% | [4]; at 50.0 µM 10.4% | [5]; [7] 3% | [5]; [8] 8% | [6]; [7] 12% | [6]; [8] -6% | [6]; at 50.0 µM 69.5%

CCC(C)(C)c1ccc(O)cc1
inactive: [1]; [7] -1% | [1]; [8] 16% | [1]; at 50.0 µM -19.3% and 59.8% | [2]; [7] -3% | [2]; [8] 0% | [2]; at 50.0 µM -17.4% and 40.9% | [3]; [7] -10% | [3]; [8] 5% | [3]; at 50.0 µM -10.9% and 63% | [4]; [7] 1% | [4]; [8] -4% | [4]; at 50.0 µM -15.2% and -13.6% | [5]; [7] 2% | [5]; [8] 7% | [5]; at 50.0 µM -28.6% and 38.3% | [6]; [7] -2% | [6]; [8] 11% | [6]; at 50.0 µM -17.7% and 64.5%
